Test results: the supplement of paper PMC10849652
Targets with a hit are over-represented here; the source holds about 8,800 in all. About 0.5% of all pairs of compound and target were hits.

Assays:
Assay in all cases: log2 fold change, soluble protein after heating vs DMSO (PISA); higher = thermal stabilisation; K562 lysate, 10 uM; active = over 0.2 and 3.5 SD of the protein, either way, in both replicates (recomputed)
erlotinib = compound: C#Cc1cccc(Nc2ncnc3cc(OCCOC)c(OCCOC)cc23)c1 [erlotinib]
In short: (§1)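 Soluble protein was defined as the supernatant remaining after 21,000xg for 90 min, following pooling of heated aliquots and adjustment to 0.5% NP-40 at 4°C. Before that, crude K562 extract at 1 mg/mL protein in PBS pH 7.4 with 1 mM MgCl2 was treated with 10 μM compound for 30 min and heated for 3 min across 48°C-58°C. Quantification used TMTpro 16plex LC-MS/MS with channel sums equalised, and values are log-two fold changes in thermal stability relative to solvent controls from duplicates.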

[1] = compound: C/C(=N\NC(=O)C1=CC(=CC=C1)S(=O)(=O)N2CCOCC2)/C3=C(C=CC(=C3)Cl)O
In short: as §1

[2] = compound: C1=CC(=CC=C1C2=NC3=C(N2)C=C(C=C3)C(=O)N)OC4=CC=C(C=C4)Cl
In short: as §1

[3] = compound: C1=CC2=C(C=CC(=C2)/C=C\3/C(=O)NC(=NCC4=CC=CS4)S3)N=C1
In short: as §1

[4] = compound: C1=CC2=NC=CN=C2C=C1/C=C/3\C(=O)NC(=O)S3
In short: as §1

[5] = compound: C1=CC=C(C=C1)C2=NC(=C(N2)C3=CC=NC=C3)C4=CC(=C(C=C4)Cl)O
In short: as §1

[6] = compound: C1=CC=C2C(=C1)C3=NNC4=CC=CC(=C43)C2=O
In short: as §1

[7] = compound: C1CCN(C1)C(=O)NC2=CC=CC(=C2)NC3=NC=C(C(=N3)NCCC4=CN=CN4)Br
In short: as §1

[8] = compound: C1CN(CCC1(CC2=CC=C(C=C2)Cl)N)C3=NC=NC4=C3C=CN4
In short: as §1

IRAK-1-4 Inhibitor I = compound: C1COCCN1CCN2C3=CC=CC=C3N=C2NC(=O)C4=CC(=CC=C4)[N+](=O)[O-] [IRAK-1-4 Inhibitor I]
In short: as §1

ibrutinib = compound: C=CC(=O)N1CCC[C@@H](n2nc(-c3ccc(Oc4ccccc4)cc3)c3c(N)ncnc32)C1 [ibrutinib]
In short: as §1

[9] = compound: CC(=O)c1cnc2ccc(-c3cc(Cl)c(O)c(Cl)c3)nc2c1N[C@H]1CC[C@H](CN(C)C)CC1
In short: as §1

ralimetinib = compound: CC(C)(C)Cn1c(N)nc2ccc(-c3[nH]c(C(C)(C)C)nc3-c3ccc(F)cc3)nc21 [ralimetinib]
In short: as §1

[10] = compound: CC(C)(O)CC(=O)NCCn1ccc2ncnc(Nc3ccc(Oc4cccc(C(F)(F)F)c4)c(Cl)c3)c21
In short: as §1

[11] = compound: CC(C)C1=C2N=C(C=C(N2N=C1)NCC3=CC=CC=C3)NCCCCCCN
In short: as §1

[12] = compound: CC1=C(C(CC(=O)N1)C2=CC=C(C=C2)C(F)(F)F)C(=O)NC3=C(C=C4C(=C3)C=NN4)F
In short: as §1

[13] = compound: CC1=C(C2=C(C=C1)C(=O)C3=CC=CC=C3N2CCCN)C
In short: as §1

[14] = compound: CC1=C(C=C(C=C1)NC(=O)C2=CC(=CC=C2)N(C)C)NC(=O)C3=CC=C(C=C3)O
In short: as §1

[15] = compound: CC1=CC=C(C=C1)SC2=C3C=C(SC3=CN=C2)C(=O)N
In short: as §1

[16] = compound: CC1=C(C=C(C=C1)NC(=O)C2=CC(=CC=C2)C(C)(C)C#N)NC3=CC4=C(C=C3)N=CN(C4=O)C
In short: as §1

Measured: log2 fold change

RTTN (UniProt Q86VV8)
inactive: erlotinib -0.002 | [1] -0.196 | [2] -0.123 | [3] -0.103 | [4] 0.045 | [5] -0.043 | [6] -0.056 | [7] 0.14 | [8] 0.036 | IRAK-1-4 Inhibitor I 0.098 | ibrutinib 0.095 | [9] 0.155 | ralimetinib 0.145 | [10] -0.137 | [11] 0.379 | [12] -0.053 | [13] 0.015 | [14] -0.004 | [15] 0.112

RNF123 (UniProt Q5XPI4)
inactive: erlotinib 0.058 | [1] 0.016 | [2] -0.008 | [3] 0.029 | [4] 0.019 | [5] -0.015 | [6] -0.035 | [7] -0.005 | [8] 0.044 | IRAK-1-4 Inhibitor I -0.019 | ibrutinib 0.028 | [9] 0.017 | ralimetinib 0.029 | [10] -0.042 | [11] -0.003 | [12] -0.02 | [13] 0.001 | [16] 0.027 | [14] -0.016 | [15] 0.022

RAB5IF isoform 5 (UniProt Q9BUV8)
inactive: erlotinib 0.193 | [1] 0.021 | [2] 0.082 | [3] 0.001 | [4] -0.052 | [6] -0.036 | [7] -0.065 | [8] 0.034 | ibrutinib -0.039 | [9] -0.029 | [11] -0.163 | [12] 0.086 | [13] -0.165 | [15] 0.073

RETSAT (UniProt Q6NUM9)
UniProt Q6NUM9, sequence (Q6NUM9 whole entry, looked up): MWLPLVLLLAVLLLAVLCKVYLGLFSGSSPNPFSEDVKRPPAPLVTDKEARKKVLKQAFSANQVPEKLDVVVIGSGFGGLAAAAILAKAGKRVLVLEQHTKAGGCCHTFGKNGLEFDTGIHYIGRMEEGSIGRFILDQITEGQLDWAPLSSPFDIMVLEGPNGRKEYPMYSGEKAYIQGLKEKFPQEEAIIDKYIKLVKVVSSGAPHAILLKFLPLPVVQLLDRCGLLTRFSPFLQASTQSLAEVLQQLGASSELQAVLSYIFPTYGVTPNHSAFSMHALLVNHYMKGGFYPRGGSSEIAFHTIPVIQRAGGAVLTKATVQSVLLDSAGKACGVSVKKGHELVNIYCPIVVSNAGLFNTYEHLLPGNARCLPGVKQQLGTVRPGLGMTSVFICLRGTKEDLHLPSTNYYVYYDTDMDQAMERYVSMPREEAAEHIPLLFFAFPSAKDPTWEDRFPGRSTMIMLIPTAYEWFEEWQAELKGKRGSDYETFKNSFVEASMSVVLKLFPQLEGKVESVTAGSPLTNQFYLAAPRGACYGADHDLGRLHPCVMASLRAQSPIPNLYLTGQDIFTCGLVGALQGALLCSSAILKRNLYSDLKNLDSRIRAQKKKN
inactive: erlotinib -0.092 | [1] 0.054 | [2] 0.026 | [3] 0.021 | [4] -0.092 | [5] -0.004 | [6] -0.152 | [7] -0.077 | [8] -0.052 | IRAK-1-4 Inhibitor I 0.148 | ibrutinib -0.091 | [9] 0.073 | ralimetinib -0.057 | [10] -0.134 | [11] 0.07 | [13] -0.113 | [16] 0.226 | [14] -0.015 | [15] -0.24

RAPGEF4 (UniProt Q8WZA2)
inactive: erlotinib 0.181 | [1] 0.057 | [2] 0.049 | [3] -0.016 | [4] -0.019 | [5] -0.092 | [6] -0.195 | [7] -0.043 | [8] 0.12 | IRAK-1-4 Inhibitor I 0.184 | ibrutinib -0.026 | [9] -0.129 | ralimetinib -0.001 | [10] -0.328 | [11] 0.044 | [13] 0.046 | [16] 0.442 | [14] -0.004 | [15] -0.166

RFWD3 (UniProt Q6PCD5)
inactive: erlotinib -0.12 | [1] 0.005 | [2] 0.048 | [3] -0.061 | [4] 0.062 | [5] 0.029 | [6] -0.039 | [7] -0.086 | [8] 0.053 | IRAK-1-4 Inhibitor I 0.054 | ibrutinib -0.001 | ralimetinib 0.039 | [10] -0.059 | [11] 0.066 | [12] 0.059 | [13] -0.06 | [16] 0.087 | [14] -0.007

RPL27 (UniProt P61353)
inactive: erlotinib 0.002 | [1] -0.02 | [2] -0.04 | [3] -0.033 | [4] 0.011 | [5] 0.011 | [6] 0.03 | [7] 0.052 | [8] -0.014 | IRAK-1-4 Inhibitor I -0.014 | ibrutinib 0.037 | [9] -0.014 | ralimetinib -0.025 | [10] -0.018 | [11] -0.01 | [12] -0.067 | [13] -0.051 | [16] 0 | [14] -0.01 | [15] 0.014

RIPK1 (UniProt Q13546)
UniProt Q13546, sequence (Q13546 whole entry, looked up): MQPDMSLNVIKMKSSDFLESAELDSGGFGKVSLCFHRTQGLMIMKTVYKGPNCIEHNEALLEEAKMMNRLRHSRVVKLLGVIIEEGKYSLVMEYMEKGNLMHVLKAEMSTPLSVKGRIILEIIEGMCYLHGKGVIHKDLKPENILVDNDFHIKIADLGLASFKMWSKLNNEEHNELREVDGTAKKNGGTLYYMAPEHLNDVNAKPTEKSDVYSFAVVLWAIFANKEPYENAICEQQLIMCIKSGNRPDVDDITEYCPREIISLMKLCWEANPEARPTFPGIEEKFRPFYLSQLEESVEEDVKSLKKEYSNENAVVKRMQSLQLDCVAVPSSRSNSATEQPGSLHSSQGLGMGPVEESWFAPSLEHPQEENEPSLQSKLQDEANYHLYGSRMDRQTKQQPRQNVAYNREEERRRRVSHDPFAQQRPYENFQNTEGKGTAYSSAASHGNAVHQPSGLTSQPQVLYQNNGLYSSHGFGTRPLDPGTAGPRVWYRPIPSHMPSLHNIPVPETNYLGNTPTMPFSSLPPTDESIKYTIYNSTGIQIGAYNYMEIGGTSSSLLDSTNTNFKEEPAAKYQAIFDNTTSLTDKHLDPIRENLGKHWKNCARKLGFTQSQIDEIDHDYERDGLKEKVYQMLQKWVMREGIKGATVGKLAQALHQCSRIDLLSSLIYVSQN
inactive: erlotinib -0.026 | [1] -0.01 | [2] -0.017 | [3] -0.022 | [4] -0.015 | [5] 0.008 | [6] 0.08 | [7] 0.031 | [8] -0.057 | IRAK-1-4 Inhibitor I 0 | ibrutinib -0.02 | [9] -0.025 | ralimetinib -0.009 | [10] -0.011 | [11] 0.018 | [12] 0.001 | [13] -0.013 | [16] 0.001 | [14] -0.02 | [15] 0.003

RNF113A (UniProt O15541)
UniProt O15541, sequence (O15541 whole entry, looked up): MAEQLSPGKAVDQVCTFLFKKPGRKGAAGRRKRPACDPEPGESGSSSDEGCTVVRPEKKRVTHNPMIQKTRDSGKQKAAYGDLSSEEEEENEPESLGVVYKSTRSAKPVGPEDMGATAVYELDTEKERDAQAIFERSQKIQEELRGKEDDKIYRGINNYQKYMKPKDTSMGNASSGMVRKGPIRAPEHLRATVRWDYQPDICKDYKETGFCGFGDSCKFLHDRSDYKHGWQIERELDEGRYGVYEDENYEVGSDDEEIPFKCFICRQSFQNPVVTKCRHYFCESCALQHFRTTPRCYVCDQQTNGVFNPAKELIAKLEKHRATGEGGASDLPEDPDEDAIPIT
inactive: erlotinib -0.039 | [1] -0.039 | [2] 0.036 | [3] 0.027 | [4] -0.008 | [5] -0.01 | [6] -0.02 | [7] -0.005 | [8] 0.01 | IRAK-1-4 Inhibitor I 0.02 | ibrutinib 0.009 | [9] -0.003 | ralimetinib 0.005 | [10] -0.049 | [11] 0.111 | [12] 0.015 | [13] -0.038 | [16] 0.024 | [14] 0.017 | [15] -0.03

RAP1B (UniProt F5GZG1)
inactive: erlotinib -0.028 | [1] 0.332 | [2] 0.101 | [3] -0.048 | [4] -0.206 | [6] -0.08 | [7] -0.081 | [8] 0.04 | ibrutinib 0.01 | [9] -0.021 | [11] 0.061 | [12] 0.036 | [13] 0.019 | [16] -0.124 | [15] 0.117

RNF149 (UniProt Q8NC42)
inactive: erlotinib -0.044 | [1] -0.03 | [2] 0.003 | [3] -0.046 | [4] 0.135 | [5] -0.021 | [6] -0.031 | IRAK-1-4 Inhibitor I 0.068 | ibrutinib 0.04 | [9] 0.023 | ralimetinib 0.044 | [10] -0.041 | [11] -0.005 | [12] -0.021 | [13] 0.001 | [16] -0.014 | [14] 0.113 | [15] 0.06

RCC1 isoform 2 (UniProt P18754)
UniProt P18754, sequence (P18754 whole entry, looked up): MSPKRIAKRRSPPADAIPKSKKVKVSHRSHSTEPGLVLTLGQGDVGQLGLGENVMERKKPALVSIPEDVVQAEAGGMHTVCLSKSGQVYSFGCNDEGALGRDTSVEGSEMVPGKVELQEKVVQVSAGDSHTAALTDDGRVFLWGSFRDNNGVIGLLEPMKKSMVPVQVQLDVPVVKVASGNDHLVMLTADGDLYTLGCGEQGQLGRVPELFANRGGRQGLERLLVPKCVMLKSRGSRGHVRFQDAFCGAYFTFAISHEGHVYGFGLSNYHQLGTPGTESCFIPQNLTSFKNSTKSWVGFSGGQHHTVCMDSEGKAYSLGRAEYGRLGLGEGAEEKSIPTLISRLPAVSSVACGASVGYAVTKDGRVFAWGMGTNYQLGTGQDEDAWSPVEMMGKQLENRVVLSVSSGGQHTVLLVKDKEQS
inactive: erlotinib 0.016 | [1] 0.005 | [2] -0.033 | [3] 0 | [4] 0.017 | [5] 0.007 | [6] -0.024 | [7] -0.008 | [8] -0.043 | IRAK-1-4 Inhibitor I -0.022 | ibrutinib -0.008 | [9] 0.012 | ralimetinib 0.041 | [10] 0.019 | [11] 0.015 | [12] -0.048 | [13] -0.037 | [16] -0.01 | [14] 0.036 | [15] 0.01

RIOK1 (UniProt Q9BRS2)
UniProt Q9BRS2, sequence (Q9BRS2 whole entry, looked up): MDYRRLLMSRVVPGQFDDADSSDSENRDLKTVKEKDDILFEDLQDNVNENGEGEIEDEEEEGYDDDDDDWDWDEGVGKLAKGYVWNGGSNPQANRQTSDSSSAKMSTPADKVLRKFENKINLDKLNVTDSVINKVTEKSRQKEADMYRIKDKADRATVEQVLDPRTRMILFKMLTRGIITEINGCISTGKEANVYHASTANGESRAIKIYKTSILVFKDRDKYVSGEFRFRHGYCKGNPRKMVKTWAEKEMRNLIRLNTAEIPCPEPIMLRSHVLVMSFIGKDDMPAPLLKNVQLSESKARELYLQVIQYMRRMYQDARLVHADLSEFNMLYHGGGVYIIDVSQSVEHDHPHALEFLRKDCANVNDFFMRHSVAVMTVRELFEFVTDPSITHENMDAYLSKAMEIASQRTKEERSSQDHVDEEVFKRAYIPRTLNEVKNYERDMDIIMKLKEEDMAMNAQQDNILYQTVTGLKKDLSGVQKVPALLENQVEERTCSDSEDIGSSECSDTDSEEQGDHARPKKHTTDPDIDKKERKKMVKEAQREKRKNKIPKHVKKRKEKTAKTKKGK
active: [4] 0.393 | [6] 0.4
inactive: erlotinib -0.033 | [1] -0.029 | [2] 0.034 | [3] 0.209 | [5] 0.128 | [7] -0.024 | [8] 0.028 | IRAK-1-4 Inhibitor I -0.02 | ibrutinib 0.006 | [9] 0.251 | ralimetinib 0.002 | [10] -0.003 | [11] -0.005 | [12] 0.004 | [13] -0.009 | [16] 0.015 | [14] -0.009 | [15] 0.249

SESN2 (UniProt P58004)
inactive: erlotinib 0.043 | [1] 0.102 | [2] -0.007 | [3] -0.017 | [4] 0.023 | [5] -0.037 | [6] -0.07 | [7] 0.051 | [8] -0.014 | IRAK-1-4 Inhibitor I -0.048 | ibrutinib -0.001 | [9] -0.038 | ralimetinib 0.018 | [10] 0.007 | [11] 0.019 | [12] -0.051 | [13] -0.064 | [16] 0.008 | [14] 0.078 | [15] 0.205

RBM5 (UniProt P52756)
inactive: erlotinib 0.095 | [1] -0.042 | [2] 0.054 | [3] 0.006 | [4] -0.006 | [5] 0.015 | [6] -0.121 | [7] -0.021 | [8] -0.001 | IRAK-1-4 Inhibitor I -0.023 | ibrutinib -0.017 | [9] 0.03 | ralimetinib 0.004 | [10] 0.042 | [11] -0.141 | [12] -0.004 | [13] 0.065 | [16] 0.035 | [14] -0.007 | [15] -0.06

RFC4 (UniProt P35249)
UniProt P35249, sequence (P35249 whole entry, looked up): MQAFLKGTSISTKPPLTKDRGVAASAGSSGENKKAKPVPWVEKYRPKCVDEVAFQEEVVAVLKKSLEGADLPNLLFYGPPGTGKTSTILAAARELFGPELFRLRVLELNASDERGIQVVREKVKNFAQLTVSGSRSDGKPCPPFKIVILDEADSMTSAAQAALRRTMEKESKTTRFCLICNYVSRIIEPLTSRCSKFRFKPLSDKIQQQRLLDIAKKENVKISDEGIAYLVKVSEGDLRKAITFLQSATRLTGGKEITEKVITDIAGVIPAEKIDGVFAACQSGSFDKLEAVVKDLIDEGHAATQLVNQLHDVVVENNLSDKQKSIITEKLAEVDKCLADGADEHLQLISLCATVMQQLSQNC
inactive: erlotinib 0.006 | [1] 0.027 | [2] -0.033 | [3] -0.027 | [4] 0.018 | [5] 0.007 | [6] -0.056 | [7] -0.022 | [8] -0.012 | IRAK-1-4 Inhibitor I -0.018 | ibrutinib -0.01 | [9] -0.008 | ralimetinib -0.01 | [10] -0.015 | [11] 0.032 | [12] 0 | [13] 0.026 | [16] -0.001 | [14] 0.002 | [15] 0.019

RALGAPA1 isoform 6 (UniProt Q6GYQ0)
UniProt Q6GYQ0, sequence (Q6GYQ0 whole entry, looked up): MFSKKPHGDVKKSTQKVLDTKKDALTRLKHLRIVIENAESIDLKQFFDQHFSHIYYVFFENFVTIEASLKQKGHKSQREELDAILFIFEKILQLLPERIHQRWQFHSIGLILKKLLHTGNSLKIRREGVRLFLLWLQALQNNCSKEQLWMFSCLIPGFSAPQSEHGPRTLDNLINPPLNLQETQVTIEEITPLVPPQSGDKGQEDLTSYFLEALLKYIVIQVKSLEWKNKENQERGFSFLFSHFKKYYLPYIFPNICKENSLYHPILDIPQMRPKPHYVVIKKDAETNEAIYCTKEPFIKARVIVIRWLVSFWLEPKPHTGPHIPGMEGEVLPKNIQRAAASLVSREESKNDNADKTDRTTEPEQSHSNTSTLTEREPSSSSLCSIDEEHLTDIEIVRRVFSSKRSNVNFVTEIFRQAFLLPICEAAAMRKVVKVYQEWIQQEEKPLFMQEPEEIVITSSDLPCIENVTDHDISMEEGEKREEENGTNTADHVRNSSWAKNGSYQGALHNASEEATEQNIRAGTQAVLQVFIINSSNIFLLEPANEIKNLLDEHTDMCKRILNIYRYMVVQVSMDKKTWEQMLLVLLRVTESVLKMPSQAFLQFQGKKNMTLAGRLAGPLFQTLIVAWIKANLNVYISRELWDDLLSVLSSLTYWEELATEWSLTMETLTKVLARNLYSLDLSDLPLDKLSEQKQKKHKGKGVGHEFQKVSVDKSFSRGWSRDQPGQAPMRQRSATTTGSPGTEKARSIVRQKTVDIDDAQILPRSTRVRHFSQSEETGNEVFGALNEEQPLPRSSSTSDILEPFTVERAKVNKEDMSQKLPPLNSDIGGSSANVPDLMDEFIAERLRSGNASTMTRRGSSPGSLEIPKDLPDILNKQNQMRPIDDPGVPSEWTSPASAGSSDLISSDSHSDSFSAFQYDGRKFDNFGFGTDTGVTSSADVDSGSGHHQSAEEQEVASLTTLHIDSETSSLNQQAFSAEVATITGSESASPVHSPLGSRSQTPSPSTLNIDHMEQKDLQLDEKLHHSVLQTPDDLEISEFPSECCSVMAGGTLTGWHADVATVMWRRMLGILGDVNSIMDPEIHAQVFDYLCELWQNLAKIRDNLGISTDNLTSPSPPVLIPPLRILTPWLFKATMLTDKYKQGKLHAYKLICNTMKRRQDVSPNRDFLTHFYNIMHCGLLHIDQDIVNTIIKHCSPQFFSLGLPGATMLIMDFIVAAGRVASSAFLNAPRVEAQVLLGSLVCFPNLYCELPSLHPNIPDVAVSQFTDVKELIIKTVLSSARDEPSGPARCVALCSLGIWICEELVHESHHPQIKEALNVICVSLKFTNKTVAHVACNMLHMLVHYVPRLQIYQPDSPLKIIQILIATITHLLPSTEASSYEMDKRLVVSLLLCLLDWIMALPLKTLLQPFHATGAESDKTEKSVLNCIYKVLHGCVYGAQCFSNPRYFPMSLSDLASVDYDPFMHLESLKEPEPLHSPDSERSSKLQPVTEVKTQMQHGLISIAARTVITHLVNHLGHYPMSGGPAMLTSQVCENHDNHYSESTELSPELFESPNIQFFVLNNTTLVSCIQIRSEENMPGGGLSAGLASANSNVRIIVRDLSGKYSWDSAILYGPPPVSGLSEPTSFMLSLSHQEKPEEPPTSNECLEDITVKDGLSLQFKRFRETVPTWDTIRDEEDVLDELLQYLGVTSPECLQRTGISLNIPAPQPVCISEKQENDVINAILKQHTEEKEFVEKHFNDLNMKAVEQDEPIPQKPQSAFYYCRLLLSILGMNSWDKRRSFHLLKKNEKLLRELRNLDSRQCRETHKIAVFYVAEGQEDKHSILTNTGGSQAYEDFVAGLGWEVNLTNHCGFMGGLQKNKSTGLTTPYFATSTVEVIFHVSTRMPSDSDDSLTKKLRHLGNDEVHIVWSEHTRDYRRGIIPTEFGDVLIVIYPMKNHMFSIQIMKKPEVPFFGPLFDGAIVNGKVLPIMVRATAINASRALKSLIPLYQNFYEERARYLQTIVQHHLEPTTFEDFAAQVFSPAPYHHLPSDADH
inactive: erlotinib 0.056 | [1] -0.093 | [2] 0.098 | [3] 0.065 | [4] -0.105 | [5] -0.064 | [6] -0.015 | [7] -0.042 | [8] 0.031 | IRAK-1-4 Inhibitor I 0.004 | ibrutinib 0.047 | [9] -0.06 | ralimetinib 0.01 | [10] 0.002 | [11] -0.01 | [12] -0.039 | [13] 0.02 | [16] -0.007 | [14] 0.038 | [15] -0.081
